Source: PubChem BioAssay
JMJD2A Tudor inh = inhibitors of human JMJD2A Tudor domain. AID 504339. Potency, µM (doses to about 114 µM), hits mostly inhibitors. actives 4.4% (n = 390,000). AlphaScreen JMJD2A-Tudor / H3K4me3 peptide binding; also: nearly all actives have a fitted effect of over 50% in size
Sfp PPTase inh = inhibitors of Bacillus subtilis Sfp phosphopantetheinyl transferase | Q9F4F7 | Biochemical Sfp PPTase activity, qHTS | Potency, µM, hits mostly inhibitors | actives 3.5% (n = 310,000);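 also: the enzyme is Sfp with the accession as filed and its product quenches rhodamine fluorescence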
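After 15 min at room temperature with compound, 15 nM Sfp received 5 uM rhodamine-CoA plus 12.5 uM BHQ-2-ybbR (50 mM Hepes pH 7.6, 10 mM MgCl2). Rate came from the fluorescence difference over 30 min, ex 525/em 598 nm.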
G9a block = G9a (human) methyltransferase inhibition. Q96KQ7. G9a H3K9 monomethylation, AlphaScreen, 2 h. Potency, µM (highest dose often 102 µM), actives largely listed as inhibitors. actives 8.8% (n = 350,000). AID 504332; also: nearly all actives have a fitted effect of over 75% in size
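Methyltransferase reactions run at room temperature for 2 h (20 nM enzyme, 500 nM biotin-H3K9 peptide, 20 uM SAM) after a 15 min compound preincubation; product detected by AlphaScreen beads and anti-H3K9me1 antibody.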
L3MBTL1 block = blocks human L3MBTL1; AlphaScreen L3MBTL1–H3K9me1 peptide binding; Potency, µM (highest dose often 57.1 µM), usual class: inhibitors; actives 0.66% (n = 230,000); also: nearly all actives have a fitted effect of over 60% in size
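First, the protein-peptide complex forms for 30 min at room temperature (L3MBTL1 50 nM, biotinylated H3K9me1 peptide 75 nM). Next, compounds are pin-transferred and incubated 30 min. Finally, AlphaScreen beads are added and read after 30 min.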
HP1b binding inh = inhibitors of HP1-beta chromodomain binding to methylated histone tails; P83916; AID 540317; AlphaScreen HP1-beta / biotin-H3K9me3 peptide binding; actives 0.56% (n = 390,000); Potency, µM (highest dose often 114 µM), most hits filed as inhibitors; also: nearly all actives have a fitted effect of over 70% in size
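Compound inhibition of the preformed complex between 50 nM HP1-beta and 50 nM biotinylated H3K9me3 peptide was read by AlphaScreen. Buffer was PBS pH 7.4 with 0.01% Tween-20. Incubations ran 30 min at room temperature, with 10 ug/mL donor/acceptor beads.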
BAZ2B inh = BAZ2B (human) inhibition. AlphaScreen BAZ2B-H3K14Ac peptide displacement. Q9UIF8. actives 4.4% (n = 360,000). AID 504333. Potency, µM (highest dose often 114 µM), usual class: inhibitors; also: nearly all actives have a fitted effect of over 60% in size
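AlphaScreen luminescence quantifies BAZ2B engagement of H3K14Ac peptide; the protein and biotinylated peptide are both at 50 nM final, buffer PBS pH 7.4 with 0.01% Tween-20, all steps at room temperature.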
Numbers stand for hits; n = inactive; u = inconclusive; x = not tested or not shown; [ ] = remark or other dose. Only some compounds are listed: those with a hit (about 12% of all), similar ones and a draw of the others. Calls follow the shape of the dose curve; as a rule, active = well fitted curve in the direction sought with a large enough effect; inconclusive = small, poorly fitted or top-dose-only effect, or another doubt; inactive = no such curve, though single readings can be large; an effect the other way counts as inactive or inconclusive.

SMILES	JMJD2A Tudor inh	Sfp PPTase inh	G9a block	L3MBTL1 block	HP1b binding inh	BAZ2B inh
Cc1ccc(/C=C2/N=C(c3ccccc3)NNC2=O)cc1	n	n	14µM	n	n	n
COc1cc(CN2CCCCCC2)cc(OC)c1	n	n	n	n	n	n
O=C(Nc1cccs1)N1CCN(c2ncccn2)CC1	n	n	39.8µM	x	n	n
OC1(c2ccc(Cl)cc2)CN(c2ccccc2)C2=[N+]1CCS2 (stereo not drawn)	n	u	n	x	n	x
COc1cc(/C=N/NC(=O)COc2ccc([N+](=O)[O-])cc2)ccc1OCC(=O)N1CCOCC1	n	n	n	x	n	n
COc1cc(C2C(C(=O)C(C)(C)C)=C(O)C(=O)N2Cc2ccccc2)ccc1O (stereo not drawn)	u	n	x	n	n	u
CCCn1c(C)nc2c(N3CCCN(Cc4ccccc4)CC3)nc(C)nc21	x	n	x	x	x	x
N#Cc1c(Sc2ncc(C(F)(F)F)cc2Cl)nsc1C/C=N\OCc1ccccc1Br	u	n	20µM	x	n	45µM
OC(CNCCc1ccc(C(F)(F)F)cc1)COc1ccc2ccccc2c1 (stereo not drawn)	n	18µM	n	n	n	n
Cc1cc2c(s1)c1cnn(Cc3cc(C(F)(F)F)cc(Cl)c3F)c(=O)c1n2C	n	x	x	x	x	x
Cc1cc(/C=C(\C#N)C(=O)NCc2ccccc2)cc(C)c1O	n	n	n	x	n	n
CN1CCN(C(=O)c2ccccc2Nc2ccc(SC(F)F)cc2)CC1	n	n	u	n	n	n
COc1ccc(NC(=O)C2CCCN(c3ncnc4c3nc3n4CCCCC3)C2)c(OC)c1 (stereo not drawn)	n	x	n	x	n	n
CCc1nnc(NC(=O)/C=C/c2ccco2)s1	n	n	50µM	n	n	n
O=C(O)c1ccc(-c2ccc(/C=C3\NC(=O)N(Cc4ccc(Cl)cc4)C3=O)o2)cc1	n	n	50µM	u	n	u
CC(=O)c1ccc(NC(=O)CSc2cn(CC(=O)N3CCCCC3)c3ccccc23)cc1	n	x	n	x	n	n
COc1ccc2nc(C)cc(Sc3nc4ccccc4s3)c2c1	79µM	u	14µM	n	n	n
Cc1ccc(CN2CCN(/N=C/c3cc(Br)ccc3O)CC2)cc1	n	n	n[12.7 µM]	n	n	n
O=S(=O)(Nc1cccc2ccccc12)c1ccccc1	n	n	x	n	n	n
COc1ccc(CC(=O)n2[nH]c(=O)ccc2=O)cc1OC	8.91µM	3.55µM	1.12µM	n	8.91µM	n
NC(N)=Nc1nc(CSCC/C(N)=N/S(N)(=O)=O)cs1	22.4µM	n	n	n	n	n
CCOC(=O)Nc1c2ccccc2nc2ccccc12	n	n	n	n	n	n
CCOc1ccc(Cn2c(O)cc(=O)[nH]c2=O)cc1	n	50µM	u	n	n	n
COc1ccc(N=Nc2cnc(C)nc2-c2ccccc2)cc1	39.8µM	n	14.1µM	n	n	20µM
Cc1ccc(-c2nnn(CC(=O)N(CC(=O)NCc3ccccc3)c3cccc(C)c3C)n2)o1	n	25µM	3.5µM	n	n	u
SMILES	JMJD2A Tudor inh	Sfp PPTase inh	G9a block	L3MBTL1 block	HP1b binding inh	BAZ2B inh
Cn1c(-n2cccc2)c(-c2c(-c3ccc(F)cc3)[nH]c3c2c(=O)n(C)c(=O)n3C)c(=O)n(C)c1=O	n	x	n	x	u	n
Cc1ccc(Cl)cc1NC(=O)c1cc(CN2CCCC2)on1	n	x	n	x	n	n
O=[N+]([O-])c1cc(CN2CCCC2)c2cccnc2c1O	13µM	n	u	4µM	u	5µM
CCC(Oc1ccccc1)C(=O)Nc1nnc(S(=O)(=O)N2CCCCC2)s1 (stereo not drawn)	n	n	n	x	n	n
CC1=C(C(=O)Nc2ccccc2)C2(CCCCC2)C(C#N)=C(SCC(N)=O)N1	14µM	n	n	x	n	u
CCOC(=O)c1noc2nc(C)n(Cc3cccc([N+](=O)[O-])c3)c(=O)c12	n	x	n	x	n	n
N#Cc1nc(COc2ccccc2F)oc1NCc1ccc(F)cc1	n	n	35µM	n	n	u
CCCOc1ccc(-c2cc(C(F)(F)F)c(C#N)c(SCCC(=O)O)n2)cc1	79µM	x	n	x	n	u
CCN1C(=O)c2ccccc2S(=O)c2ccc(C(=O)N3CCN(c4cccc(Cl)c4)CC3)cc21 (stereo not drawn)	n	x	n	x	n	u
Cc1csc(Cn2c(CN(C)C)nc3ccccc3c2=O)n1	n	n	n[12.7 µM]	x	n	n
CN1CCN(C(=O)C2CCCN(S(=O)(=O)c3ccc(Br)cc3)C2)CC1 (stereo not drawn)	n	n	u	x	n	n
COc1cccc(N2CCN(S(=O)(=O)c3ccc(-c4ccno4)cc3OC)CC2)c1	n	x	n	x	n	n
CCCc1nc2c(sc3nc4c(cc32)COC(C)(C)C4)c(=O)n1Cc1ccco1	n	28.2µM	n[12.7 µM]	n	n	n
CN(c1cccc(NC(=O)Nc2cccc(Cl)c2)c1)S(C)(=O)=O	n	n	n	n	n	n
CCCOc1ccc(CSc2nnc(CCC)n2N)cc1	n	n	n	n	n	n
Cc1ccnc(SCC(=O)c2ccc(Br)cc2)c1C#N	u	n	50µM	n	n	n
Cc1cc(Cl)ccc1NNC(=O)c1c(C)noc1C	79.4µM	n	2.82µM	n	n	n
CCOc1ccccc1-n1nnnc1SCC(=O)N1CCCC1=O	n	x	x	n	n	x
Cc1ccc(S(=O)(=O)NCCSCc2ccccc2)cc1	n	n	10µM	n	n	n
CC(CNC(=O)c1cncc(O)c1)NC(=O)c1cncc(O)c1 (stereo not drawn)	50µM	79µM	45µM	n	n	u
Cc1cc[n+](C(C)C(=O)c2ccc(-c3ccccc3)cc2)cc1 (stereo not drawn)	n	n	n	x	n	n
O=C(Cn1cc(S(=O)(=O)Cc2cccc([N+](=O)[O-])c2)c2ccccc21)N1CCOCC1	n	n	u	x	n	n
CC(=O)Nc1ccc(S(=O)(=O)Nc2ccc(Nc3ccccc3)cc2)cc1	u	n	40µM	x	u	n
CCc1ccccc1Nc1cc(C(=O)NCCCN(C)C2CCCCC2)c2ccccc2n1	n	x	n	x	n	x
COc1cccc([C@@H]2Oc3ccc(OC)cc3C(=O)[C@H]2O)c1	n	n	79.4µM	n	n	n
SMILES	JMJD2A Tudor inh	Sfp PPTase inh	G9a block	L3MBTL1 block	HP1b binding inh	BAZ2B inh
CCOC(=O)c1sc(=S)n(-c2ccc(F)c(F)c2)c1N	u	22µM	u	n	n	n
Cc1cncc(C(=O)O)[n+]1[O-]	x	n	u	x	x	x
CC(C)[C@@H]1NC(=O)c2cc([N+](=O)[O-])cc(I)c2NCC[C@@H](C(N)=O)NC(=O)[C@H](CO)NC1=O	x	n	13µM	n	x	u
O=C(C[n+]1ccc(C(=O)N/N=C/c2ccc(Br)cc2)cc1)c1ccccc1	n	n	7.9µM	x	n	n
CN(C)c1ccc(CNC(=O)c2cccn2-c2nnc(N3CCCCC3)s2)cc1	u	x	n	x	n	40µM
O=C(Nc1nccs1)c1ncc(Cl)c(Cl)c1Cl	n	n	45µM	x	n	n
O=C(N/N=C/C=C\c1ccco1)c1cccnc1	n	32µM	28µM	n	n	n
